Measurements published in PubChem BioAssay (NCATS).
Results filed as inconclusive are left out. Activity calls are given as the source filed them. Unless noted, the call rests on the fitted dose curve; in most records, active means well fitted inhibition curve with a large enough effect; inconclusive means small, poorly fitted or top-dose-only effect; inactive means no such curve, though single readings can be large or run the other way.

Tests used:
[1] = qHTS profiling of the MIPE4 collection as inhibitors of Plasmodium falciparum (3D7) proliferation (AID 743344; call rule not given here;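 further: scaled between DMSO vehicle wells and 0.29 µM artemisinin as full inhibition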); conditions: P. falciparum 3D7 in erythrocytes, SYBR Green DNA fluorescence, 72 h; at 28.5 µM unless noted
In short: (§1)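 Parasite DNA was quantified by SYBR Green I fluorescence (ex 485, em 535 nm) after overnight lysis in saponin/Triton buffer at room temperature. Cultures at 0.3% parasitemia and 2.5% hematocrit were first exposed to compound for 72 h at 37 C; signals were normalised to artemisinin (0.29 uM) and vehicle wells.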

[2] = qHTS profiling of the MIPE4 collection as inhibitors of Plasmodium falciparum (DD2) proliferation (AID 743345; call rule not given here); conditions: P. falciparum Dd2 in erythrocytes, SYBR Green DNA, 72 h; at 28.5 µM unless noted
In short: as §1

[3] = qHTS profiling of the MIPE4 collection as inhibitors of Plasmodium falciparum (DD2) proliferation (Rep 2) (AID 743346; call rule not given here); conditions: P. falciparum Dd2 in erythrocytes, SYBR Green DNA, 72 h; at 28.5 µM unless noted
In short: as §1

[4] = qHTS profiling of the MIPE4 collection as inhibitors of Plasmodium falciparum (HB3) proliferation (AID 743347; call rule not given here;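 further: plate controls were DMSO vehicle wells for no effect and artemisinin wells for full effect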); conditions: P. falciparum HB3 in erythrocytes, SYBR Green DNA, 72 h; at 28.5 µM unless noted
In short: as §1

[5] = High-throughput drug toxicity screening in the BPDCN cell line Gen2.2 (AID 1224824; call rule not given here;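 further: cells exposed to compounds for 48 h before reading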); conditions: Gen2.2 BPDCN cells; at 45.8 µM (top of the series) unless noted
In short: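 Gen2.2 cells, 500 per well in phenol red-free RPMI with 10% FBS, exposed to compounds 48 h at 37 C, 5% CO2; viability by CellTiter-Glo luminescence. Percent activity scaled to DMSO (100%) and 9.2 uM bortezomib final (0%).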

[6] = High-throughput drug toxicity screening in the BPDCN cell line Cal-1 (AID 1224825; call rule not given here); conditions: Cal-1 BPDCN cell viability, qHTS; at 45.8 µM (top of the series) unless noted
In short: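 CellTiter-Glo luminescence after 48 h compound exposure; percent activity scaled with DMSO as 100% and bortezomib (9.2 uM final) as 0%. Cal-1 cells seeded at 500/well in RPMI, 10% FBS, no phenol red.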

[7] = qHTS assay for measurement of the activity of small molecule inhibitors on Zika virus induced Caspase-3 activity in human iPSC derived neural progenitor cells (hNPCs) (AID 1224857); further: nearly all actives have a fitted effect of over 65% in size; further: potency means the concentration at half of the fitted maximal effect
In short: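 Caspase-3/7 induction by a 6-hour ZIKV infection was quantified with a luminescent Caspase-Glo 3/7 reagent incubated 30 minutes at room temperature. Compounds were preincubated with hNPCs for 1 hour; inhibition was calculated against uninfected and infected control wells.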

[8] = qHTS assay for measurement of the activity of small molecule inhibitors on Zika virus induced Caspase-3 activity in human astrocytoma cells (AID 1224859);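 further: plate controls were ZIKV-infected untreated cells for no effect and uninfected cells for full effect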
In short: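 In SNB-19 cells plated at 250 cells/well and grown 16-20 h, compounds were applied 1 h before ZIKV (2 FFU/cell). Six hours later caspase-3/7 luminescence was recorded.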

[9] = qHTS Screen of the MIPE 4.0 Collection Against Ewings Sarcoma (RDES) (AID 1259252); further: nearly all actives have a fitted effect of over 35% in size; further: potency means the concentration at half of the fitted maximal effect
In short: (§2)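 Viability screen: 48 h incubation at 37C, 95% humidity, 5% CO2 with serially titrated compound, followed by CellTiter-Glo readout.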

[10] = qHTS Screen of the MIPE 4.0 Collection Against Ewings Sarcoma (TC71) (AID 1259253); further: nearly all actives have a fitted effect of over 40% in size; further: potency means the concentration at half of the fitted maximal effect
In short: as §2

[11] = qHTS Screen of the MIPE 4.0 Collection Against Ewings Sarcoma (EW8) (AID 1259255); further: nearly all actives have a fitted effect of over 35% in size; further: potency means the concentration at half of the fitted maximal effect;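 on viability: 100% = DMSO-treated cells and 0% = medium-only wells without cells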
In short: as §2

## C=CCNc1c(O)cc2c(O)c1C[C@@H](C)C[C@H](OC)[C@@H](O)[C@@H](C)C=C(C)[C@H](OC(N)=O)[C@@H](OC)C=CC=C(C)C(=O)N2
[1]
  parasite growth, % of DMSO control: 4.69%
[2]
  parasite growth remaining, % of DMSO control (lower = more inhibition): 6.14%
[3]
  parasite growth, % of control (lower = inhibition): 11.1%
[4]
  growth, % of control: 8.78%
[5]
  cell viability, % of control (lower = more cytotoxic): 5.31%
[6]
  viability (% of control): 6.05%
[7]
  Potency: inactive
[8]
  Potency: inactive
[9]
  Potency: 2640 nM (active)
[10]
  Potency: 2350 nM (active)
[11]
  Potency: 5900 nM (active)

## Nc1nc(=O)n([C@H]2C[C@H](O)[C@@H](CO)O2)cc1F
[1]
  parasite growth, % of DMSO control: 99.5%
[2]
  parasite growth remaining, % of DMSO control (lower = more inhibition): 95.7%
[3]
  parasite growth, % of control (lower = inhibition): 85.7%
[4]
  growth, % of control: 107%
[5]
  cell viability, % of control (lower = more cytotoxic): 190%
[6]
  viability (% of control): 35.3%
[7]
  Potency: inactive
[8]
  Potency: inactive
[9]
  Potency: 46.9 nM (active)
[10]
  Potency: 93.5 nM (active)
[11]
  Potency: 66.2 nM (active)

## COc1cc2c(Nc3ccc(Cl)c(Cl)c3F)ncnc2cc1OCC1C[C@@H]2CN(C)C[C@H]2C1
[1]
  parasite growth, % of DMSO control: 6.7%
[2]
  parasite growth remaining, % of DMSO control (lower = more inhibition): 7.75%
[3]
  parasite growth, % of control (lower = inhibition): 18.3%
[4]
  growth, % of control: 7.13%
[5]
  cell viability, % of control (lower = more cytotoxic): 2.56%
[6]
  viability (% of control): 2.8%
[7]
  Potency: inactive
[8]
  Potency: inactive
[9]
  Potency: 14800 nM (active)
[10]
  Potency: 10500 nM (active)
[11]
  Potency: 11800 nM (active)

## NC(=O)c1ncn([C@@H]2O[C@H](CO)[C@@H](O)[C@@H]2O)c1O
[1]
  parasite growth, % of DMSO control: 109%
[3]
  parasite growth, % of control (lower = inhibition): 102%
[4]
  growth, % of control: 71.4%
[5]
  cell viability, % of control (lower = more cytotoxic): 113%
[6]
  viability (% of control): 102%
[7]
  Potency: inactive
[8]
  Potency: inactive
[9]
  Potency: inactive
[10]
  Potency: inactive
[11]
  Potency: inactive

## COc1ccc2c(c1OC)C(=O)OC2[C@H]1c2c(cc3c(c2OC)OCO3)CCN1C (stereo partly drawn)
[2]
  parasite growth remaining, % of DMSO control (lower = more inhibition): 20.7%
[3]
  parasite growth, % of control (lower = inhibition): 20.6%
[4]
  growth, % of control: 16.4%
[5]
  cell viability, % of control (lower = more cytotoxic): 24.5%
[6]
  viability (% of control): 8.98%
[7]
  Potency: inactive
[8]
  Potency: inactive
[9]
  Potency: 93.5 nM (active)
[10]
  Potency: 235 nM (active)
[11]
  Potency: 52.6 nM (active)

## CCCNC(=O)[C@H]1O[C@H]1C(=O)N[C@H](C(=O)N1CCC[C@@H]1C(=O)OC)C(C)CC (stereo partly drawn)
[1]
  parasite growth, % of DMSO control: 88%
[3]
  parasite growth, % of control (lower = inhibition): 52.3%
[4]
  growth, % of control: 102%
[5]
  cell viability, % of control (lower = more cytotoxic): 18.6%
[6]
  viability (% of control): 8.18%
[7]
  Potency: inactive
[8]
  Potency: inactive
[9]
  Potency: 3320 nM (active)
[10]
  Potency: 6620 nM (active)
[11]
  Potency: 11800 nM (active)

## O=C(C=Cc1ccc(CN(CCO)CCc2c[nH]c3ccccc23)cc1)NO
[1]
  parasite growth, % of DMSO control: 4.37%
[3]
  parasite growth, % of control (lower = inhibition): 8.38%
[4]
  growth, % of control: 2.54%
[5]
  cell viability, % of control (lower = more cytotoxic): 4.89%
[6]
  viability (% of control): 3.46%
[7]
  Potency: inactive
[8]
  Potency: inactive
[9]
  Potency: 209 nM (active)
[10]
  Potency: 187 nM (active)
[11]
  Potency: 148 nM (active)

## CN[C@H]1[C@@H](O)[C@@H]2O[C@@H]3O[C@H](C)CC(=O)[C@]3(O)O[C@@H]2[C@@H](NC)[C@H]1O
[1]
  parasite growth, % of DMSO control: 6.52%
[2]
  parasite growth remaining, % of DMSO control (lower = more inhibition): 85.6%
[4]
  growth, % of control: 6.56%
[5]
  cell viability, % of control (lower = more cytotoxic): 9.59%
[6]
  viability (% of control): 5.36%
[7]
  Potency: 16600 nM (active)
[8]
  Potency: inactive
[9]
  Potency: 52.6 nM (active)
[10]
  Potency: 1320 nM (active)
[11]
  Potency: 1320 nM (active)

## CC(=O)C1=C(O)C=C2Oc3c(C(C)=O)c(O)c(C)c(O)c3C2(C)C1=O (stereo not drawn)
[1]
  parasite growth, % of DMSO control: 82.6%
[3]
  parasite growth, % of control (lower = inhibition): 81%
[4]
  growth, % of control: 99%
[5]
  cell viability, % of control (lower = more cytotoxic): 141%
[6]
  viability (% of control): 103%
[7]
  Potency: inactive
[8]
  Potency: inactive
[9]
  Potency: inactive
[10]
  Potency: inactive
[11]
  Potency: inactive
